# Assay outcomes as filed in PubChem.
# TIM10 inh = inhibits growth of TIM10 yeast strain; S. cerevisiae TIM10 strain growth, BacTiter-Glo luminescence, 24 h; inhibition, % at 10 µM; 330,000 compounds, 1.4% hits;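 active = inhibition of 40% or more at the single tested concentration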;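 note: wild-type TIM10 isogenic control strain grown at permissive 25 °C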
# NALP1 yeast inh = NALP1 inhibition | S. cerevisiae NALP1/ASC/caspase-1 growth, X-gal OD620, 72 h | inhibition, % at 10 µM | 280,000 compounds, 0.61% hits | AID 2071; in the data active = inhibition mostly above about 24%, no sharp cut-off; inactive = mostly below about 32%
# NALP3 yeast inh = NALP3 inhibition in yeast; Yeast reconstituted NLRP3/ASC/caspase-1, beta-gal luminescence, 24 h; inhibition, % at 10 µM; 330,000 compounds, 0.39% hits; AID 2825;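 active = inhibition of 50% or more; inactive = inhibition below 50%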
# tim10-1 inh = growth inhibitors of tim10-1 mutant yeast | S. cerevisiae tim10-1 ts strain growth, BacTiter-Glo, 24 h | 330,000 compounds, 2.2% hits | AID 463190 | inhibition, % at 20 µM;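 active = inhibition of at least 40%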;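 note: mutant grown at 25 °C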
# PfHsp90 set2 = reduces growth (ATP signal) of yeast expressing P. falciparum Hsp90. S. cerevisiae expressing PfHsp90, BacTiter-Glo ATP, 48 h; yeast lacking PDR1 and PDR3 efflux regulators. inhibition, % at 9.4 µM. 310,000 compounds, 0.32% hits;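 active = every replicate shows inhibition above about 80%, whatever the replicate mean, limit read from the data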
# tim23-1 inh = tim23-1 yeast growth inhibition; S. cerevisiae tim23-1 growth, BacTiter-Glo luminescence, 24 h; inhibition, % at 20 µM; 330,000 compounds, 1.3% hits;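 active = growth inhibition of the mutant yeast at or above 50%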;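 note: temperature-sensitive mutant grown at 25 °C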
# tim10-1 confirm = confirmation of tim10-1 mutant yeast growth inhibitors; shares compounds with tim10-1 inh; S. cerevisiae tim10-1 ts strain growth, BacTiter-Glo, 24 h; inhibition, % at 20 µM; 7,400 compounds, 56% hits;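 active = inhibition of yeast growth at or above a set limit in either of two repeat tests at 20 µM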;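 note: tim10-1 mutant grown at permissive 25 °C to find synthetic lethal compounds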
# Numbers stand for hits; 0 = inactive; - = no result shown. The list is not random: actives were taken first. Their share in the collection is about 4.2%.
SMILES,TIM10 inh,NALP1 yeast inh,NALP3 yeast inh,tim10-1 inh,PfHsp90 set2,tim23-1 inh,tim10-1 confirm
Cc1cc(C)n(/N=C/c2cc([N+](=O)[O-])ccc2O)c(=O)c1,0,0,0,0,0,0,-
O=C(CN1C(=O)NC2(CCc3ccccc32)C1=O)c1ccc(Cl)cc1 (stereo not given),0,-,0,0,0,0,-
S=c1[nH]nc(-c2ccccn2)n1/N=C/c1cccc2ccccc12,0,0,0,41,0,0,0
CC1CC2=C(NC(=S)NC2c2ccc(F)cc2)/C(=C/c2ccc(F)cc2)C1 (stereo not given),0,0,0,46,0,0,0
Cc1ccc(-c2[nH]ncc2C(=O)c2ccc(Br)cc2)c(O)c1,0,0,0,42,0,0,0
O=C(c1ccco1)N1CCCC(c2nc3c(nnn3Cc3cccc(Cl)c3)c(=O)[nH]2)C1 (stereo not given),0,0,0,53,0,0,0
CC(C)=C(NC(=O)c1ccccc1)C(=O)Nc1ccc(C(=O)O)cc1,0,0,0,0,0,0,-
CCCCc1ccc(NC(=S)Nc2ccc(Nc3ccc(OC)cc3)cc2)cc1,0,0,0,45,0,0,35
O=c1oc2ccccc2nc1/C=C(\O)c1ccccc1,0,-,0,0,-,0,-
COc1ccc(/C=C2\SC(=O)N(CCNC(=O)Cn3cnnn3)C2=O)cc1,0,0,0,0,0,0,-
COCCNc1c(-c2ccc(OC)cc2)nc2ccc(Cl)cn12,0,0,0,0,0,0,-
Cc1ccc(NC(=O)COC(=O)C2(CC(=O)NC(C)C)CCCC2)cc1C,0,-,0,0,0,0,-
COc1ccc(CCNc2cc(C)nc3c(-c4ccccc4)c(C)nn23)cc1OC,0,0,0,43,0,0,0
CCCCCCCSc1nnc(N)s1,0,0,0,0,0,0,-
Cc1cc(SCC(=O)NC(=O)NCc2ccco2)nc2ccccc12,0,0,0,43,-,0,35
COc1ccc(C2C=C(C34CC5CC(CC(C5)C3)C4)NC(=S)N2)cc1 (stereo not given),0,0,0,43,0,0,0
CC1(C)Cc2c(cnn2-c2ccc(F)cc2)C(NC(=O)c2ccoc2)C1 (stereo not given),0,0,0,40,0,0,0
CC[n+]1c(/C=C2/C=C(C)CC(C)(C)C2)sc2ccc(OC)cc21,0,0,0,0,0,0,-
CCCc1ccc2oc(C(=O)N(Cc3nccn3C)C(C)C)c(C)c2c1,0,0,0,43,0,0,0
O=S(=O)(c1cccc(COc2c(Cl)cccc2Cl)c1)N1CCOCC1,0,-,0,40,-,0,0
Cc1ccc(C(=O)N2CCN(c3ccc(NC(=O)c4ccc(Br)o4)cc3)CC2)cc1,0,0,0,52.0,0,0,31.1
CCc1ccc(OC)c(S(=O)(=O)NCc2cccs2)c1,0,-,0,0,0,0,-
O=c1c2ccccc2oc2cc(C#CC3(O)CCCCC3)ccc12,0,-,0,0,0,0,-
COc1ccccc1-n1cc2c([N+](=O)[O-])cc([N+](=O)[O-])cc2n1,0,0,0,49.3,0,0,37.6
COc1ccccc1N1CCN(C(=O)c2ccc(N3CCCC3=O)cc2)CC1,0,0,0,0,0,0,-
SMILES,TIM10 inh,NALP1 yeast inh,NALP3 yeast inh,tim10-1 inh,PfHsp90 set2,tim23-1 inh,tim10-1 confirm
CCc1c(C)nc(SCC(=O)CC(=O)OC(C)C)c(C#N)c1C,0,0,0,44,-,0,0
Cc1cccc(C2=NNC(=O)C(c3ccc(Cl)cc3)C2)c1 (stereo not given),0,0,0,59.8,0,0,44.5
CS/C(N)=N/N=C/c1cc(C)ccc1O,0,0,0,0,0,0,-
COc1ccc(OC)c2sc(N3CCCCC3)nc12,0,0,0,43.0,-,0,0
CC(=O)c1ccc(S(=O)(=O)N2CCN(C(=O)CSc3ccc(F)cc3)CC2)cc1,0,0,0,0,0,0,-
CCOC(=O)c1c(-c2ccc(C)o2)csc1NC(=O)CN1CCOCC1,0,0,0,0,0,0,-
O=C(Nc1nccs1)c1ccc(-c2ccc(Cl)cc2)o1,0,0,0,0,0,0,-
Cc1ccc2cccc(NC(=S)NC(=O)c3ccnn3C)c2n1,0,0,0,43,0,0,0
O=C(O)CSc1nnc(-c2ccccc2)o1,0,0,0,0,0,0,-
Cc1cc(C)cc(OCC(=O)N(C)CC(=O)Nc2ccc(N3CCOCC3)cc2)c1,0,-,0,0,-,0,-
CCOc1ccccc1C(=O)Nc1cc(OC)ccc1OC,0,0,0,43,0,0,37
CN(NS(=O)(=O)c1ccc(Cl)cc1)c1nc(C(F)(F)F)nc2ccccc12,0,0,0,0,0,0,-
Cc1cccc(NC(=S)NNC(=O)c2ccc3c(c2)OCO3)c1,0,0,0,0,0,0,-
CCCCn1nnnc1SCC(=O)c1cc(Cl)ccc1OC,0,0,0,52,0,0,33
CCOC(=O)C1CCCN(C2CC(=O)N(c3ccc(C(C)C)cc3)C2=O)C1 (stereo not given),0,0,0,42,0,0,30
C=CCNC(=O)NC(=O)COC(=O)[C@H](C)NS(=O)(=O)c1c(C)c(C)cc(C)c1C,0,-,0,0,0,0,-
CN1CCN(C(=O)CC2(CC(=O)O)CCCC2)CC1,0,0,0,0,0,0,-
Cc1ccccc1-c1nc(CN(Cc2c(C)nn(C)c2C)C2CC2)c(C)o1,0,0,0,0,0,0,-
N#CCCN(Cc1cccs1)C(=O)Nc1ccccc1,0,-,0,0,0,0,-
CC(C)(C)OC(=O)N1CCC(Cc2cc(-c3cccc(Br)c3)no2)(C(=O)O)CC1,0,0,0,0,0,0,-
COC(=O)CCn1c(C)cc(C(=O)COc2ccccc2C(N)=O)c1C,0,0,0,0,0,0,-
Cc1cc(=O)oc2cc(OCc3ccc(C(=O)N4CCN(c5ccccc5)CC4)cc3)ccc12,0,0,0,43,0,0,0
O=C(NCC1COc2ccccc2O1)Nc1ccccc1F (stereo not given),0,0,0,0,0,0,-
C/C(=N\NC(=S)NCc1ccccc1)c1ccccc1F,0,0,0,46,0,0,34
Cc1ccc(S(=O)(=O)NCc2ccc(C(=O)N3CCc4ccccc4C3)cc2)cc1,0,0,0,47.4,0,0,0
O=[N+]([O-])c1cc(S(=O)(=O)N2CCCCC2)ccc1NCCN1CCOCC1,0,0,0,0,0,0,-
NC(N)=NN=C(c1ccc(F)cc1)c1ccc(C(F)(F)F)cc1,-,-,-,-,0,-,-
COc1ccc(OC)c2sc(N3CCN(C(=O)c4ccc5ncsc5c4)CC3)nc12,0,-,0,50.3,0,0,0
Cc1nnc(NC(=O)CCSc2ccc(Cl)cc2)s1,0,0,0,0,-,0,-
